Assay results taken from PubChem BioAssay AID1159580 (chemical genetic matrix, 2015).
Among all 5,500 compounds or so, about 2,000 (36%) were called active. Another 18% or so got no clear call; they are omitted. Rule as the data show it: active = normalized growth mostly below about 0.91 (no sharp cut-off); inconclusive = no clear call, values can overlap the other calls; inactive = mostly above about 0.92. The list shows a part of the results.

Experiment: chemical genetic growth profiling, strain panel (AID 1159580);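 also: tested at 20 µM; growth read once vehicle control cultures reached saturation at 30 °C; 1 = growth at the plate median or of vehicle wells; lower values mean less growth of the strain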
Conditions: growth OD

Measured: normalized growth

CCC(C(=O)O)c1ccccc1 (configuration not stated)
inactive: S. cerevisiae deletion strains, locus YJR075W, strain HOC1, stronger effect = lower value 1 | S. cerevisiae deletion strains, locus YKL009W, strain mrt4, stronger effect = lower value 1.01 | S. cerevisiae deletion strains, locus YKL068W, stronger effect = lower value 0.976 | S. cerevisiae deletion strains, locus YKL085W, strain MDH1 (second series), stronger effect = lower value 0.981 | S. cerevisiae deletion strains, locus YKL085W, strain MDH1, stronger effect = lower value 0.981 | S. cerevisiae deletion strains, locus YKL160W, strain elf1, stronger effect = lower value 0.996 | S. cerevisiae deletion strains, locus YKL190W, strain CNB1, stronger effect = lower value 1.01 | S. cerevisiae deletion strains, locus YKR001C, strain vps1, stronger effect = lower value 0.987 | S. cerevisiae deletion strains, locus YKR026C, strain gcn3, stronger effect = lower value 0.99 | S. cerevisiae deletion strains, locus YKR091W, strain srl3, stronger effect = lower value 0.99 | S. cerevisiae deletion strains, locus YLL001W, strain dnm1, stronger effect = lower value 0.986 | S. cerevisiae deletion strains, locus YLL026W, stronger effect = lower value 0.977 | S. cerevisiae deletion strains, locus YLL041C, strain sdh2, stronger effect = lower value 1 | S. cerevisiae deletion strains, locus YLR027C, strain aat2, stronger effect = lower value 1 | S. cerevisiae deletion strains, locus YLR039C, strain RIC1, stronger effect = lower value 0.958 | S. cerevisiae deletion strains, locus YLR058C, strain SHM2, stronger effect = lower value 1 | S. cerevisiae deletion strains, locus YLR102C, strain apc9, stronger effect = lower value 0.995 | S. cerevisiae deletion strains, locus YLR113W, strain HOG1, stronger effect = lower value 0.912 | S. cerevisiae deletion strains, locus YLR221C, strain rsa3, stronger effect = lower value 0.992 | S. cerevisiae deletion strains, locus YLR258W, strain gsy2, stronger effect = lower value 1 | S. cerevisiae deletion strains, locus YLR262C, strain YPT6 (second series), stronger effect = lower value 1.01 | S. cerevisiae deletion strains, locus YLR262C, strain YPT6, stronger effect = lower value 0.966 | S. cerevisiae deletion strains, locus YLR268W, strain sec22, stronger effect = lower value 1.01 | S. cerevisiae deletion strains, locus YLR320W, strain mms22, stronger effect = lower value 0.989 | S. cerevisiae deletion strains, locus YLR330W, strain CHS5, stronger effect = lower value 1 | S. cerevisiae deletion strains, locus YLR342W, strain FKS1 (second series), stronger effect = lower value 0.994 | S. cerevisiae deletion strains, locus YLR342W, strain FKS1, stronger effect = lower value 0.998 | S. cerevisiae deletion strains, locus YLR357W, strain rsc2, stronger effect = lower value 0.951 | S. cerevisiae deletion strains, locus YLR370C, strain arc18, stronger effect = lower value 0.977 | S. cerevisiae deletion strains, locus YLR371W, strain rom2, stronger effect = lower value 1.01 | S. cerevisiae deletion strains, locus YLR384C, strain iki3, stronger effect = lower value 0.97 | S. cerevisiae deletion strains, locus YLR418C, strain cdc73, stronger effect = lower value 1.03 | S. cerevisiae deletion strains, locus YML016C, strain PPZ1, stronger effect = lower value 1 | S. cerevisiae deletion strains, locus YML032C, strain rad52, stronger effect = lower value 0.997 | S. cerevisiae deletion strains, locus YML120C, strain ndi1, stronger effect = lower value 0.979 | S. cerevisiae deletion strains, locus YML124C, strain tub3, stronger effect = lower value 1 | S. cerevisiae deletion strains, locus YMR058W, strain fet3, stronger effect = lower value 0.986 | S. cerevisiae deletion strains, locus YMR078C, strain ctf18, stronger effect = lower value 0.996 | S. cerevisiae deletion strains, locus YMR125W, strain sto1, stronger effect = lower value 0.977 | S. cerevisiae deletion strains, locus YMR129W, stronger effect = lower value 0.992 | S. cerevisiae deletion strains, locus YMR205C, strain PFK2, stronger effect = lower value 0.996 | S. cerevisiae deletion strains, locus YMR223W, strain ubp8, stronger effect = lower value 1 | S. cerevisiae deletion strains, locus YMR231W, strain pep5, stronger effect = lower value 0.992 | S. cerevisiae deletion strains, locus YMR263W, strain SAP30, stronger effect = lower value 1.01 | S. cerevisiae deletion strains, locus YMR307W, strain GAS1, stronger effect = lower value 1.07 | S. cerevisiae deletion strains, locus YNL067W, strain RPL9B, stronger effect = lower value 1.03 | S. cerevisiae deletion strains, locus YNL071W, strain lat1, stronger effect = lower value 0.989 | S. cerevisiae deletion strains, locus YNL128W, strain TEP1, stronger effect = lower value 1.02 | S. cerevisiae deletion strains, locus YNL153C, strain GIM3, stronger effect = lower value 1 | S. cerevisiae deletion strains, locus YNL183C, strain NPR1, stronger effect = lower value 0.905 | S. cerevisiae deletion strains, locus YNL209W, strain ssb2, stronger effect = lower value 0.989 | S. cerevisiae deletion strains, locus YNL233W, strain BNI4, stronger effect = lower value 0.999 | S. cerevisiae deletion strains, locus YNL248C, strain rpa49, stronger effect = lower value 0.984 | S. cerevisiae deletion strains, locus YNL250W, strain rad50, stronger effect = lower value 0.975 | S. cerevisiae deletion strains, locus YNL271C, strain bni1, stronger effect = lower value 0.988 | S. cerevisiae deletion strains, locus YNL298W, strain CLA4, stronger effect = lower value 0.989 | S. cerevisiae deletion strains, locus YNL307C, strain MCK1, stronger effect = lower value 0.999 | S. cerevisiae deletion strains, locus YNL322C, strain KRE1 (second series), stronger effect = lower value 0.972 | S. cerevisiae deletion strains, locus YNL322C, strain KRE1, stronger effect = lower value 1 | S. cerevisiae deletion strains, locus YNR049C, strain mso1, stronger effect = lower value 1.01 | S. cerevisiae deletion strains, locus YNR052C, strain pop2, stronger effect = lower value 0.99 | S. cerevisiae deletion strains, locus YOL006C, strain TOP1, stronger effect = lower value 1.03 | S. cerevisiae deletion strains, locus YOL012C, strain htz1 2.17 | S. cerevisiae deletion strains, locus YOL147C, strain pex11, stronger effect = lower value 0.998 | S. cerevisiae deletion strains, locus YOR001W, strain rrp6, stronger effect = lower value 0.974 | S. cerevisiae deletion strains, locus YOR061W, strain CKA2, stronger effect = lower value 1 | S. cerevisiae deletion strains, locus YOR069W, strain VPS5, stronger effect = lower value 1 | S. cerevisiae deletion strains, locus YOR070C, strain gyp1, stronger effect = lower value 0.976 | S. cerevisiae deletion strains, locus YOR080W, strain dia2, stronger effect = lower value 0.984 | S. cerevisiae deletion strains, locus YOR083W, strain WHI5, stronger effect = lower value 0.994 | S. cerevisiae deletion strains, locus YOR106W, strain vam3, stronger effect = lower value 0.989 | S. cerevisiae deletion strains, locus YOR136W, strain idh2, stronger effect = lower value 1.01 | S. cerevisiae deletion strains, locus YOR144C, strain elg1, stronger effect = lower value 0.999 | S. cerevisiae deletion strains, locus YOR184W, strain ser1, stronger effect = lower value 0.992 | S. cerevisiae deletion strains, locus YOR231W, strain MKK1, stronger effect = lower value 0.951 | S. cerevisiae deletion strains, locus YOR265W, strain rbl2, stronger effect = lower value 1 | S. cerevisiae deletion strains, locus YOR270C, strain vph1, stronger effect = lower value 1.02 | S. cerevisiae deletion strains, locus YOR290C, strain snf2, stronger effect = lower value 0.976 | S. cerevisiae deletion strains, locus YOR316C, strain cot1, stronger effect = lower value 1 | S. cerevisiae deletion strains, locus YPL051W, strain arl3, stronger effect = lower value 0.964 | S. cerevisiae deletion strains, locus YPL055C, strain LGE1, stronger effect = lower value 1.03 | S. cerevisiae deletion strains, locus YPL078C, strain atp4, stronger effect = lower value 0.974 | S. cerevisiae deletion strains, locus YPL106C, strain sse1, stronger effect = lower value 0.97 | S. cerevisiae deletion strains, locus YPL240C, strain hsp82, stronger effect = lower value 0.988 | S. cerevisiae deletion strains, locus YPL241C, strain CIN2, stronger effect = lower value 1.01 | S. cerevisiae deletion strains, locus YPL256C, strain CLN2, stronger effect = lower value 0.907 | S. cerevisiae deletion strains, locus YPR119W, strain clb2, stronger effect = lower value 0.994 | S. cerevisiae deletion strains, locus YPR141C, strain kar3, stronger effect = lower value 0.976 | S. cerevisiae deletion strains, locus YPR163C, strain tif3, stronger effect = lower value 1 | S. cerevisiae deletion strains, locus YPR167C, strain met16, stronger effect = lower value 0.999 | S. cerevisiae deletion strains, strain wtn01, stronger effect = lower value 0.999 | S. cerevisiae strains, strain wild type, stronger effect = lower value 1
